The list is not random: actives were taken first. Their share in the collection is about 1.1%.
MOR-DOR inv ag – mu-delta opioid heterodimer inverse agonism. 340,000 compounds, 0.21% hits. inhibition, % at 9.3 µM. AID 504357. P35372+P41143. cell-based MOR-DOR heterodimer luminescence; in the data active means inhibition above about 22%, passing the limit was not always enough
HTR5A ag – HTR5A agonism, opioid heterodimer counter-screen; AID 504692; activation, % at 9.3 µM; P47898; 340,000 compounds, 0.61% hits; HTR5A agonist assay, luminescence, cell-based; in the data active means activation mostly above about 9.5%, no sharp cut-off; inactive means mostly below about 7.6%
MOR-DOR ag-1 – agonists of human mu-delta opioid receptor heterodimerization | 340,000 compounds, 0.3% hits | cells, OPRM1-OPRD1 heterodimerization, luminescence | P35372+P41143 | activation, % at 9.3 µM | AID 504326
HTR5A inv ctr – HTR5A inverse agonism, opioid heterodimer counter-screen. AID 504634. 340,000 compounds, 0.083% hits. P47898. inhibition, % at 9.3 µM. HTR5A cell line, luminescence; in the data active means inhibition mostly above about 23%, no sharp cut-off; inactive means mostly below about 18%
MOR-DOR ag-2 – promotes OPRM1-OPRD1 heterodimerization in HTR5A counter-screen; 800 compounds, 13% hits; activation, % at 9.3 µM; AID 504913; U2OS counter-screen cells, complementation luminescence, 3 h; shares compounds with HTR5A ag
HTR5A ag confirm – HTR5A (human) agonism, confirmation; HTR5A agonist cell assay, luminescence; activation, % at 9.3 µM; shares compounds with HTR5A ag; 800 compounds, 17% hits; in the data active means activation above about 17%
Hits are given with their value; – = inactive; · = no result shown. Unless noted, no stated cut-off is given here; in the data, active means activation above about 18%; inactive means the rest.

SMILES	MOR-DOR inv ag	HTR5A ag	MOR-DOR ag-1	HTR5A inv ctr	MOR-DOR ag-2	HTR5A ag confirm
COc1ccc(CC(=O)Nc2cccc(-c3nnc(-c4ccccc4)o3)c2)cc1OC	–	16	–	–	–	–
CN(C)c1cccc(C(=O)NCC2CCCO2)c1 (stereo not given)	–	20	–	–	–	–
COc1ccccc1NS(=O)(=O)c1ccc(C)c(C(=O)NC2CCN(Cc3ccccc3)CC2)c1	–	–	–	–	·	·
O=C(CCC(=O)OCC(=O)c1ccc([N+](=O)[O-])cc1)Nc1ccccc1Cl	–	–	–	–	·	·
COc1ccc(S(=O)(=O)NCC(=O)N(CC2CCCO2)C(C(=O)NC2CCCC2)C(C)C)cc1 (stereo not given)	–	–	–	–	·	·
COc1ccc(C(=O)Nc2c(N)nc(SCC(=O)c3ccccc3)[nH]c2=O)cc1	–	–	–	–	·	·
O=C(Cc1ccc(Br)cc1)NCCc1ccc(Cl)cc1Cl	–	16	–	–	–	–
O=C(NCc1ccco1)c1cc(C(=O)C2CC2)c[nH]1	–	16.9	–	–	–	–
COc1ccc(NC(=O)CCC(=O)N2CCC(c3ccccc3)=N2)cc1S(=O)(=O)N1CCCCC1	–	–	–	–	·	·
O=C1N(Cc2cccc(Cl)c2)C[C@@H]2C[C@@H](c3ccc4nonc4c3)N3CCC[C@@]123	–	–	–	–	·	·
CC1=NNC(=O)/C1=C\c1cn(-c2ccccc2)nc1-c1cccs1	–	16.9	–	–	–	–
CCn1c(N2CCN(C(=S)NC)CC2)nc2ccccc21	–	24	–	–	–	–
COc1ccccc1N(CC(=O)Nc1ccc(Br)cc1F)S(=O)(=O)c1cccs1	–	–	–	–	·	·
C/C(=N\NC(=O)c1ccccc1O)c1ccc(Br)s1	–	15	–	–	–	28
Cc1ccc(OCC(=O)NCCCNC(=O)c2ccncc2)cc1C	–	–	–	–	·	·
CCCCCCCCCC[n+]1cccc2c3ccccc3ccc21	–	21.6	–	–	–	–
NC(=S)N/N=C/c1ccc(Br)o1	–	–	–	–	·	·
CCOC(=O)c1c(NC(=O)CSc2ncn[nH]2)sc(C(C)=O)c1C	–	–	–	–	·	·
COc1ccccc1OCC(O)Cn1c(=N)n(Cc2ccccc2)c2ccccc21 (stereo not given)	–	–	–	–	·	·
COc1ccc(OCCC(=O)Nc2cc3c(cc2C(=O)O)OCCCO3)cc1	–	15.4	–	–	–	–
Cc1ccccc1C(=O)NNC(=O)c1cccc([N+](=O)[O-])c1	–	17	–	–	–	–
CCN(CC)CCNC(=O)c1ccc(NC(=O)c2cc(S(=O)(=O)N3CCCCC3)ccc2N2CCOCC2)cc1	–	–	–	–	·	·
NC(=O)c1cc([N+](=O)[O-])ccc1NCC1CCCCC1	–	16.1	–	–	–	–
COc1ccc2[nH]c(C)c(CCNC(=S)Nc3cc(C)cc(C)c3)c2c1	–	20	–	–	–	–
COC(=O)c1ccc(NC(=O)c2cc[n+](Cc3ccccc3)cc2)cc1	–	15	–	–	–	–
SMILES	MOR-DOR inv ag	HTR5A ag	MOR-DOR ag-1	HTR5A inv ctr	MOR-DOR ag-2	HTR5A ag confirm
O=C(c1cccs1)c1no[n+]([O-])c1C(=O)c1cccs1	–	–	–	–	·	·
O=C(CCSc1ccc(Cl)cc1)NN=C1CCCCCC1	–	–	–	–	·	·
CNC(=O)c1sc(-c2cccnc2)nc1C	–	18	–	–	–	–
CCOC(=O)C1(Cc2cccc(OC)c2)CCCN(Cc2cc(C(C)C)n[nH]2)C1 (stereo not given)	–	15.7	–	–	–	38.3
Cc1ccc(C)c(S(=O)(=O)NCCC(=O)N2CCCC(C(N)=O)C2)c1 (stereo not given)	–	–	–	–	·	·
O=C(CNc1cc(S(=O)(=O)N2CCOCC2)ccc1NCC1CCCO1)Nc1ccc(F)c(F)c1 (stereo not given)	–	–	–	–	·	·
COc1cccc(C(=O)NCC(=O)OCC(=O)NC2CCCCC2)c1	–	–	–	–	·	·
CN(C)Cc1nc2ccccc2c(=O)n1Cc1nc(-c2cc3ccccc3o2)cs1	–	17	–	–	–	–
Cc1ccc(S(=O)(=O)CCC(=O)OCC(=O)c2ccc(C)c(C)c2)cc1	–	–	–	–	·	·
Cc1ccc(C(c2ccc(C)c(C)c2)C(O)C2OC(=O)C(O)C2O)cc1C (stereo not given)	–	–	–	–	·	·
CNC(=O)CCCCC(=O)N/N=C/c1ccc(Cl)cc1Cl	–	15.3	–	–	31.1	–
Cn1c(CCNC(=O)c2ccccc2F)nnc1SCC(=O)Nc1nncs1	–	19.7	–	–	–	–
CCOc1ccc(NC(=O)C2CCC(CNc3c(N4CCCCC4)c(=O)c3=O)CC2)cc1 (stereo not given)	–	–	–	–	·	·
CC(OC(=O)c1ccco1)C(=O)Nc1ccc(C(F)(F)F)cc1 (stereo not given)	–	20	–	–	–	–
CC1(C)Cc2c(C#N)c(SCCC#N)nc(N3CCOCC3)c2CS1	–	15	–	–	–	–
Cc1ccc(CN2CCC(n3nccc3NC(=O)CCOc3ccccc3)CC2)cc1C	–	–	–	–	·	·
COc1cccc(C2CC(=O)Nc3cc4c(cc32)CCC4)c1 (stereo not given)	–	14.7	–	–	53.5	–
CCCc1ccc2oc(C(=O)N3CCN(CCC(N)=O)CC3)c(C)c2c1	–	–	–	–	·	·
O=C(NCCc1c[nH]c2ccccc12)C(=O)Nc1cc2c3c(c1)CC(=O)N3CCC2	–	16	–	–	31	–
O=S1(=O)CCN2N=C(C34CC5CC(CC(C5)C3)C4)SC2=N1	–	18	–	–	–	–
CC(C)NC(=O)c1cccc2c1-c1ccccc1C2=O	–	–	–	–	·	·
COc1ccc2[nH]cc(CCNC(=O)Cc3ccc(Cl)cc3)c2c1	–	17	–	–	–	37
Brc1ccc(NCc2cccc3ccccc23)nc1	–	–	–	–	·	·
C/C(=N/NC(=O)CNc1ccc(C)cc1)c1ccc(Br)s1	–	24	–	–	–	38
COc1cccc(C(C(=O)NC(C)(C)C)N(C(=O)CCC(=O)Nc2cc(C)on2)C(C)C)c1OC (stereo not given)	–	–	–	–	·	·
SMILES	MOR-DOR inv ag	HTR5A ag	MOR-DOR ag-1	HTR5A inv ctr	MOR-DOR ag-2	HTR5A ag confirm
O=C(CCS(=O)(=O)c1ccccc1)NCCS(=O)(=O)c1ccccc1	–	–	–	–	·	·
CCOC(=O)c1cccc(NC(=O)C2CCC(CNc3c(N4CCOCC4)c(=O)c3=O)CC2)c1 (stereo not given)	–	22.0	–	–	–	–
O=C(COc1ccccc1)Nc1ccc(-c2nnc(-c3ccco3)o2)cc1	–	16	–	–	–	–
CCN(CC)c1c(-c2ccccc2)c2cc(C)ccc2[nH]c1=O	–	27	–	–	–	–
Cc1onc(-c2ccccc2Cl)c1C(=O)NCCN1Cc2ccccc2C1=O	–	29	–	–	–	–
NC(=O)C1=C(N=C2CCCCC2)CCCC1	–	18	–	–	–	–
Cc1ccc(Nc2nc(N)nc(CN3CCCCCC3)n2)c(C)c1	–	–	–	–	·	·
O=C(CCNS(=O)(=O)c1ccccc1C(F)(F)F)NCCCSc1ccccc1	–	–	–	–	·	·
O=C(NNc1cc(Cl)cc(Cl)c1)c1cccs1	–	–	–	–	·	·
Cc1cc(C(=O)c2cnc(/N=C/N(C)C)s2)c(F)cc1Cl	–	–	–	–	·	·

Source: PubChem (The Scripps Research Institute Molecular Screening Center)
